# About 2,000 (36%) of roughly 5,500 compounds were called active. Roughly 18% stayed inconclusive and do not appear here. Some of the results follow. Values without a mark were called inactive. Rule as the data show it: active = normalized growth mostly below about 0.91 (no sharp cut-off); inconclusive = no clear call, values can overlap the other calls; inactive = mostly above about 0.92.
# Experiment: chemical genetic growth profiling, strain panel (AID 1159580);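 also: tested at 20 µM; growth read once vehicle control cultures reached saturation at 30 °C; 1 = growth at the plate median or of vehicle wells; lower values mean less growth of the strain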
# Details: growth OD
# [1] = S. cerevisiae deletion strains, locus YAL040C, strain CLN3, stronger effect = lower value
# [2] = S. cerevisiae deletion strains, locus YDR363W, strain ESC2, stronger effect = lower value
# [3] = S. cerevisiae deletion strains, locus YER002W, strain NOP16, stronger effect = lower value
# [4] = S. cerevisiae deletion strains, locus YMR307W, strain GAS1, stronger effect = lower value
# [5] = S. cerevisiae deletion strains, locus YNL153C, strain GIM3, stronger effect = lower value
# [6] = S. cerevisiae deletion strains, locus YNL175C, strain NOP13, stronger effect = lower value
# [7] = S. cerevisiae deletion strains, locus YNL197C, strain WHI3, stronger effect = lower value
# [8] = S. cerevisiae deletion strains, locus YNL224C, strain SQS1, stronger effect = lower value
# [9] = S. cerevisiae deletion strains, locus YOR083W, strain WHI5 (second series), stronger effect = lower value
# [10] = S. cerevisiae deletion strains, locus YPL055C, strain LGE1, stronger effect = lower value
# [11] = S. cerevisiae deletion strains, locus YPL241C, strain CIN2, stronger effect = lower value
# [12] = S. cerevisiae deletion strains, locus YAL013W, strain DEP1, stronger effect = lower value
# [13] = S. cerevisiae deletion strains, locus YBR229C, strain ROT2, stronger effect = lower value
# [14] = S. cerevisiae deletion strains, locus YDL101C, strain DUN1, stronger effect = lower value
# [15] = S. cerevisiae deletion strains, locus YDR150W, strain NUM1, stronger effect = lower value
# [16] = S. cerevisiae deletion strains, locus YEL061C, strain CIN8, stronger effect = lower value
# [17] = S. cerevisiae deletion strains, locus YGR078C, strain PAC10, stronger effect = lower value
# [18] = S. cerevisiae deletion strains, locus YGR229C, strain SMI1, stronger effect = lower value
# [19] = S. cerevisiae deletion strains, locus YHR030C, strain SLT2, stronger effect = lower value
# [20] = S. cerevisiae deletion strains, locus YHR087W, strain rtc3, stronger effect = lower value
# [21] = S. cerevisiae deletion strains, locus YJL187C, strain SWE1, stronger effect = lower value
# [22] = S. cerevisiae deletion strains, locus YJR043C, strain POL32, stronger effect = lower value
# [23] = S. cerevisiae deletion strains, locus YJR075W, strain HOC1, stronger effect = lower value
# [24] = S. cerevisiae deletion strains, locus YKL190W, strain CNB1, stronger effect = lower value
# [25] = S. cerevisiae deletion strains, locus YLR039C, strain RIC1, stronger effect = lower value
# [26] = S. cerevisiae deletion strains, locus YLR058C, strain SHM2 (second series), stronger effect = lower value
# [27] = S. cerevisiae deletion strains, locus YLR085C, strain ARP6, stronger effect = lower value
# [28] = S. cerevisiae deletion strains, locus YLR262C, strain YPT6, stronger effect = lower value
# [29] = S. cerevisiae deletion strains, locus YML094W, strain GIM5, stronger effect = lower value
# [30] = S. cerevisiae deletion strains, locus YMR219W, strain ESC1, stronger effect = lower value
# [31] = S. cerevisiae deletion strains, locus YMR263W, strain SAP30, stronger effect = lower value
# [32] = S. cerevisiae deletion strains, locus YNL128W, strain TEP1, stronger effect = lower value
# [33] = S. cerevisiae deletion strains, locus YNL298W, strain CLA4 (second series), stronger effect = lower value
# [34] = S. cerevisiae deletion strains, locus YNL322C, strain KRE1, stronger effect = lower value
# [35] = S. cerevisiae deletion strains, locus YNR030W, strain Alg12, stronger effect = lower value
# [36] = S. cerevisiae deletion strains, locus YPR135W, strain CTF4, stronger effect = lower value
# [37] = S. cerevisiae deletion strains, locus YDL134C, strain PPH21, stronger effect = lower value
# [38] = S. cerevisiae deletion strains, locus YOL006C, strain TOP1, stronger effect = lower value
structure (smiles),measurement,setting,value
N[C@@H](CCl)C(=O)O,normalized growth,[1],0.98
same,normalized growth,[2],1.03
same,normalized growth,[3],0.99
same,normalized growth,[4],0.993
same,normalized growth,[5],1.05
same,normalized growth,[6],1.01
same,normalized growth,[7],1.03
same,normalized growth,[8],0.996
same,normalized growth,[9],1.01
same,normalized growth,[10],1.02
same,normalized growth,[11],1
CC(=O)c1cc2cc(Br)ccc2oc1=O,normalized growth,[12],0.987
same,normalized growth,[13],0.967
same,normalized growth,[14],0.998
same,normalized growth,[15],0.994
same,normalized growth,[16],0.975
same,normalized growth,[17],0.976
same,normalized growth,[18],0.994
same,normalized growth,[19],0.818
same,normalized growth,[20],0.96
same,normalized growth,[21],0.97
same,normalized growth,[22],0.984
same,normalized growth,[23],0.948
same,normalized growth,[24],0.992
same,normalized growth,[25],0.618 (active)
same,normalized growth,[26],0.964
same,normalized growth,[27],0.936
same,normalized growth,[28],0.628 (active)
same,normalized growth,[29],0.999
same,normalized growth,[30],0.96
same,normalized growth,[31],1
same,normalized growth,[32],1.01
same,normalized growth,[5],0.994
same,normalized growth,[33],0.983
same,normalized growth,[34],0.964
same,normalized growth,[35],0.97
same,normalized growth,[10],1.02
same,normalized growth,[11],0.964
same,normalized growth,[36],0.717
CC(=O)Nc1cc2ccccc2oc1=O,normalized growth,[12],1
same,normalized growth,[13],1
same,normalized growth,[14],0.975
same,normalized growth,[37],1
same,normalized growth,[15],0.986
same,normalized growth,[16],1.02
same,normalized growth,[17],1.01
same,normalized growth,[18],0.997
same,normalized growth,[19],0.942
same,normalized growth,[20],0.988
same,normalized growth,[22],1.01
same,normalized growth,[23],0.997
same,normalized growth,[24],1
same,normalized growth,[25],1.06
same,normalized growth,[26],1.01
same,normalized growth,[27],1.01
same,normalized growth,[28],1.04
same,normalized growth,[29],0.997
same,normalized growth,[30],1
same,normalized growth,[31],0.996
same,normalized growth,[4],1.09
same,normalized growth,[5],0.984
same,normalized growth,[33],0.998
same,normalized growth,[34],1.01
same,normalized growth,[35],1
same,normalized growth,[38],0.958
same,normalized growth,[10],0.969
same,normalized growth,[11],0.985
same,normalized growth,[36],0.946
CC(=O)c1cc2ccccc2oc1=O,normalized growth,[12],1.02
same,normalized growth,[13],1.01
same,normalized growth,[14],0.961
same,normalized growth,[37],1.02
same,normalized growth,[15],0.94
same,normalized growth,[16],1.01
same,normalized growth,[17],0.986
same,normalized growth,[19],1
same,normalized growth,[20],1.03
same,normalized growth,[21],0.999
same,normalized growth,[22],0.999
same,normalized growth,[23],0.988
same,normalized growth,[25],1.05
same,normalized growth,[26],1.01
same,normalized growth,[27],1.08
same,normalized growth,[28],1
same,normalized growth,[29],1.02
same,normalized growth,[30],0.993
same,normalized growth,[31],1.02
same,normalized growth,[32],1.01
same,normalized growth,[5],1.01
same,normalized growth,[33],1.07
same,normalized growth,[34],0.99
same,normalized growth,[35],1.05
same,normalized growth,[38],1.02
same,normalized growth,[10],1.13
same,normalized growth,[11],1.03
same,normalized growth,[36],0.984
same,normalized growth,"S. cerevisiae strains, strain wild type, stronger effect = lower value",1.03
CCCCCCCCCCCCCCCCOCC(COCC(F)(F)F)OP(=O)(O)OCO (stereo unspecified),normalized growth,[12],0.947
same,normalized growth,[1],1
same,normalized growth,"S. cerevisiae deletion strains, locus YCL061C, strain MRC1 (second series), stronger effect = lower value",0.987
same,normalized growth,[2],0.968
same,normalized growth,[3],0.995
same,normalized growth,[18],0.767 (active)
same,normalized growth,[23],1.03
same,normalized growth,[31],1.02
same,normalized growth,[6],0.995
same,normalized growth,[7],1
same,normalized growth,[8],0.964
same,normalized growth,[9],0.988
same,normalized growth,[10],0.881 (active)
same,normalized growth,[11],0.988
